# According to ChEMBL document CHEMBL3988442, “University of Dundee, Small-Polar-MMV Screening Library” (2021):
# Target: AMP-activated protein kinase, AMPK (Homo sapiens) (UniProt P54646+O43741+P54619+Q9UGJ0+Q9Y478+Q13131+Q9UGI9)
# Test: AMP-dependent Kinase enzyme assay. An in vitro enzyme assay that detects ADP turnover that is directly proportional to AMPK activity. This uses naive AMPK that is activated during the assay with MK-8722
# Format: functional
# Design: scale not given: direction of the effect not stated beside the values
# Conditions: 30 µM
row,Structure (SMILES),Percent Effect [%]
1,COCCN1CCC2(CCCN(C(=O)c3cnoc3C)C2)C1=O (stereo not given),3.34
2,CC(C)CCN1CCNC(=O)C1CC(=O)N1CCc2sccc2C1 (stereo not given),0.663
3,O=C(CN1CCCCC1Cn1cncn1)NC1CCN(C2CC2)CC1 (stereo not given),-4.13
4,COCCC(=O)N1CCC2(COCc3cnc(-c4ccccc4)nc32)C1 (stereo not given),15.5
5,Cc1cc(CN2CCc3nn(C(C)C)c(=O)cc3C2)no1,-5.64
6,Cc1cccc(Cn2ccc(NS(C)(=O)=O)n2)c1,-2.37
7,CN1CCN(Cc2ccccc2CNC(=O)c2ccc(Br)cc2F)CC1,-1.3
8,CCCC(=O)N1CCC(O)(Cn2c(CC)nc3ccccc3c2=O)CC1,21.5
9,CN(CC1(O)CCCCC1)C1CCCN(Cc2noc(C3CC3)n2)C1 (stereo not given),-8.18
10,Cc1ccc(N2CCCN(C(=O)C(C(C)C)n3cncn3)CC2)nn1 (stereo not given),-7.95
11,CCc1nnc(CNCC2CCCN2c2cccnn2)o1 (stereo not given),0.161
12,Cc1cc(NC(=O)CN2CCc3nn(C)c(=O)cc3C2)on1,-63.3
13,CCc1c(C(=O)NCC(=O)OCC2CC2)cnn1-c1ccc(C)cc1,2.14
14,Fc1ccc(CN2CCCN(Cc3cscn3)CC2)cc1,-0.0725
15,Cc1cc(C)n(CC(=O)N2CCC(NS(C)(=O)=O)CC2)n1,1.32
16,CC(=O)NCCNC(=O)CN1CCN(Cc2nccn2C)C(C)C1 (stereo not given),-3.67
17,CSCCCN1CCCC1c1noc(C)n1 (stereo not given),-11.1
18,CCn1ccnc1CN1CCC(CNC(=O)c2ccc(C)nc2)C1 (stereo not given),4.72
19,CC(=O)N1CC(Cc2nccc3ccn(C)c23)C1,0.304
20,NC(=O)CN1CCC(NC(=O)c2ccn(-c3cccc(F)c3)n2)CC1,-2.99

# Target: Sialic acid-binding Ig-like lectin 9 (Homo sapiens) (UniProt Q9Y336)
# Sequence (Q9Y336 whole entry): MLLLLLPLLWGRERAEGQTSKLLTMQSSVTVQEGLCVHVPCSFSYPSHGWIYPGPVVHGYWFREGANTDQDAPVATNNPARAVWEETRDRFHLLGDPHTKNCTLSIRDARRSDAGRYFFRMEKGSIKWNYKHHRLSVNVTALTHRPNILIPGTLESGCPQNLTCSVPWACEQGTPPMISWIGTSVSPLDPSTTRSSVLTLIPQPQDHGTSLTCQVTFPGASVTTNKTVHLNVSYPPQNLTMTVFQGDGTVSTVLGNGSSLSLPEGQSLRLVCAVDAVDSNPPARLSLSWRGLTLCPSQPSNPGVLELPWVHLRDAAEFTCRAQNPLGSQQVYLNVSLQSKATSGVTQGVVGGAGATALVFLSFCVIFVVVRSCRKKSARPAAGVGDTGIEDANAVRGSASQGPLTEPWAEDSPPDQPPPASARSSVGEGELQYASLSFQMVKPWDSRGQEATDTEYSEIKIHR
# Test: Hs-Siglec9 ALPHAscreen SOP 20170721
# Design: scale not given: direction of the effect not stated beside the values
# Conditions: 10 µM
row,Structure (SMILES),Percent Effect [%]
1,O=C(NCCNc1ncccn1)N1CCN(Cc2cccnc2)CC1,22.9
2,CC(C)N1CCC(N2CCN(C3CCC3)CC2CCO)CC1 (stereo not given),12
3,COc1ccc(CN2CCCC(Cn3nc(C)nc3C)C2)cc1F (stereo not given),-1.91
4,Cc1cnn(CCCNC(=O)N2CCCCC(N3CCCC3)C2)c1 (stereo not given),7.49
5,CCn1cc(NC(=O)NCC(c2cccs2)N(C)C)cn1 (stereo not given),5.82
6,c1cnn(Cc2cn3c(n2)CN(Cc2nccs2)CC3)c1,-1.53
7,CCc1noc(C2CCN(C(=O)CCn3nc(C)cc3C)CC2)n1,12.9
8,CC(C#N)CSc1ccccc1NCC(=O)Nc1ccc(F)cc1 (stereo not given),-9.84
9,CCc1nc(CN2CCCC(NCc3nnc(C4CC4)o3)C2)no1 (stereo not given),-12.1
10,CCc1ccc(CCC(=O)N2CCOCC2c2ncon2)cc1 (stereo not given),1.5
11,CC(=O)N1CCN(c2cc(C3CN(C)CCO3)nc(C)n2)CC1 (stereo not given),0.199
12,CN(C)CC1CSCCCN1C(=O)Nc1ccc(C(C)(C)C)cc1 (stereo not given),12.9
13,Cc1n[nH]c(C2CN(C(=O)c3ccco3)CCO2)n1 (stereo not given),3.79
14,Clc1ccccc1C1(c2ccnc(CC3CC3)n2)CCNCC1,13.8
15,Cc1cc2cc(C(=O)N[C@@H]3CC[C@@H](N4CCOCC4)[C@@H]3O)ccc2o1,-5.41
16,CC(C)c1nnc2n1CCN(CC(=O)Nc1nncs1)C2,-3.59
17,CCc1noc(C)c1C(=O)N1CCCC1c1c(C)nn(C)c1OC (stereo not given),2.98
18,COc1cc(C)nc(N2CCN(C(=O)c3ccc[nH]3)CC2)n1,14.9
19,O=C(NCc1cccnc1)C1CC(=O)N(CC2CC2)C1 (stereo not given),-14.6
20,Fc1ccc(CN2CCO[C@H]3[C@H](OCC4CC4)CC[C@@H]32)cc1,0.245
21,COCCN1CCC2(CCCN(C(=O)c3cnoc3C)C2)C1=O (stereo not given),5.08
22,CC(C)CCN1CCNC(=O)C1CC(=O)N1CCc2sccc2C1 (stereo not given),4.62
23,O=C(CN1CCCCC1Cn1cncn1)NC1CCN(C2CC2)CC1 (stereo not given),22.5
24,COCCC(=O)N1CCC2(COCc3cnc(-c4ccccc4)nc32)C1 (stereo not given),-0.802
25,Cc1cc(CN2CCc3nn(C(C)C)c(=O)cc3C2)no1,2.16
26,Cc1cccc(Cn2ccc(NS(C)(=O)=O)n2)c1,7.5
27,CN1CCN(Cc2ccccc2CNC(=O)c2ccc(Br)cc2F)CC1,7.25
28,CCCC(=O)N1CCC(O)(Cn2c(CC)nc3ccccc3c2=O)CC1,-2.15
29,CN(CC1(O)CCCCC1)C1CCCN(Cc2noc(C3CC3)n2)C1 (stereo not given),-11.1
30,Cc1ccc(N2CCCN(C(=O)C(C(C)C)n3cncn3)CC2)nn1 (stereo not given),9.29
